HP1b chromo inh – inhibitors of HP1-beta chromodomain binding to methylated histone tails; P83916; AlphaScreen HP1-beta / biotin-H3K9me3 peptide binding; Potency, µM (highest dose often 114 µM), for inactives: at the top dose activity change, negative = inhibition, most hits filed as inhibitors; 390,000 compounds, 0.56% hits; AID 540317; note: potency is the fitted concentration of half-maximal effect; nearly all actives have a fitted effect of over 70% in size
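AlphaScreen: HP1-beta (50 nM) preformed 30 min with biotin-H3(1-18)K9me3 peptide (50 nM) in PBS pH 7.4, 0.01% Tween-20. Compound added for 30 min at RT, then streptavidin donor/nickel chelate acceptor beads (10 ug/mL) for 30 min.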
JMJD2A Tudor inh – JMJD2A Tudor domain (human) inhibition | O75164 | AlphaScreen JMJD2A-Tudor / H3K4me3 peptide binding | Potency, µM (titrated, usually from 114 µM), for inactives: top-dose activity change, negative = inhibition, hits mostly inhibitors | 390,000 compounds, 4.4% hits | AID 504339; note: potency is the fitted concentration of half-maximal effect; % is set by controls: 0 for no effect and ±100 for the full control effect; nearly all actives have a fitted effect of over 50% in size
BAZ2B block – inhibitors of human BAZ2B bromodomain | Q9UIF8 | AlphaScreen BAZ2B-H3K14Ac peptide displacement | Potency, µM (highest dose often 114 µM), for inactives: top-dose activity change, negative = inhibition, usual class: inhibitors | 360,000 compounds, 4.4% hits; note: potency is the fitted concentration of half-maximal effect; % is set by controls: 0 for no effect and ±100 for the full control effect; nearly all actives have a fitted effect of over 60% in size
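Multi-concentration screen (max 110 uM) measuring displacement of acetylated histone H3 peptide from BAZ2B by AlphaScreen, using 50 nM protein, 50 nM peptide and 10 ug/mL streptavidin donor plus Ni-chelate acceptor beads.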
PI5P4K alpha inh – PI5P4K alpha (human) kinase inhibition; P48426; PI5P4Kalpha enzyme, ADP-Glo luminescence, 60 min; hits give low values; max response, %; 330,000 compounds, 1.2% hits; AID 652105; active = max response of -50% or lower; inconclusive = between -30% and -50%; inactive = -30% or higher; note: value at the top dose of about 77 µM; % is set by controls: 0 for no effect and ±100 for the full control effect
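Quantitative HTS of the MLSMR library against PI5P4Kalpha with substrate. ATP added last at 5 microM final; room temperature, 60 minutes. Remaining ATP depleted, ADP converted and read as luminescence.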
KDM4E inh – blocks human JMJD2E demethylase activity; 230,000 compounds, 1.6% hits; JMJD2E catalytic domain, FDH-coupled NADH fluorescence (FDH is formaldehyde dehydrogenase); Potency, µM (top dose mostly 57.1 µM), for the others: top-dose activity change, negative = inhibition, most hits filed as inhibitors; B2RXH2; AID 2147; active = well fitted inhibition curve with a large enough effect, not every such curve was filed as active; inconclusive = small, poorly fitted or top-dose-only effect, or another doubt; inactive = no such curve, though single readings can be large or run the other way;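 note: potency is the fitted concentration of half-maximal effect; 0% = wells with enzyme and -100% = buffer wells without enzyme; nearly all actives have a fitted effect of over 50% in size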
L3MBTL1 inh-1 – blocks human L3MBTL1. AlphaScreen L3MBTL1–H3K9me1 peptide binding. Potency, µM (series often up to 57.1 µM), without a hit: top-dose activity, negative = inhibition, most hits filed as inhibitors. 230,000 compounds, 0.66% hits. Q9Y468; note: potency is the fitted concentration of half-maximal effect; % is set by controls: 0 for no effect and ±100 for the full control effect; nearly all actives have a fitted effect of over 60% in size
Target sequence (Q9Y468 whole entry, looked up): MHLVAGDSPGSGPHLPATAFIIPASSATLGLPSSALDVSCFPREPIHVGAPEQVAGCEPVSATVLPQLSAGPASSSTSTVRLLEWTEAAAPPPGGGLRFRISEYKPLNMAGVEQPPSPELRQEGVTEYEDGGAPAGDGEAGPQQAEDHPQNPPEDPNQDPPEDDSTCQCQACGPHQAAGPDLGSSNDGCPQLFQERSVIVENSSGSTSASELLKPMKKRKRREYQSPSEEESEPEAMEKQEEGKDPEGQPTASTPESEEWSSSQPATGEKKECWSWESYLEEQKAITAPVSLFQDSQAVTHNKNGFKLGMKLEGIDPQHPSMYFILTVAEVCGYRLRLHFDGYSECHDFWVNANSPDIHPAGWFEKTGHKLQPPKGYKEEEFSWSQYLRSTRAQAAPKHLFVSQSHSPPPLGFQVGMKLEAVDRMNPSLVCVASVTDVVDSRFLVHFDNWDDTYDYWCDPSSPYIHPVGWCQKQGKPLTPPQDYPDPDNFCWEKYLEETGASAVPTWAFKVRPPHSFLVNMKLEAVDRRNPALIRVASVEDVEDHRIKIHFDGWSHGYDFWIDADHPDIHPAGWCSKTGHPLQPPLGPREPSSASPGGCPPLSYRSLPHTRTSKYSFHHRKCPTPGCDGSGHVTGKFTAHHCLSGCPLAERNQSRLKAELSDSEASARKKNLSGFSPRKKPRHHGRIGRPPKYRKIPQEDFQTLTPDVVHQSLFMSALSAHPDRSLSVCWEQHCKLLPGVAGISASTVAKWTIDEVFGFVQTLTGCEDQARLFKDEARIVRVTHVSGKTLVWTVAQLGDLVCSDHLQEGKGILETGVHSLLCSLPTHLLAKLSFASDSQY
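L3MBTL1 50 nM + b-AHA-H3(1-15)K9me1 75 nM, 30 min RT; compound added, 30 min RT; streptavidin donor/Ni-chelate acceptor beads 10 ug/mL each final, 30 min RT dark; AlphaScreen read.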
L3MBTL1 inh-2 – validation of human L3MBTL1 methyl-lysine binding inhibitors; Potency, µM, hits mostly inhibitors; shares compounds with L3MBTL1 inh-1; 500 compounds, 91% hits; AID 540279; L3MBTL1 methyl-lysine binding inhibition, biochemical qHTS; note: potency is the fitted concentration of half-maximal effect; nearly all actives have a fitted effect of over 70% in size
L3MBTL1 ctr – interferes with AlphaScreen signal in L3MBTL1 counterscreen; shares compounds with L3MBTL1 inh-1; AlphaScreen counterscreen, signal inhibition; Potency, µM (top dose mostly 57.1 µM), inactives show at the highest dose activity change, negative = inhibition, most hits filed as inhibitors; 500 tested, under 10 active; note: potency is the fitted concentration of half-maximal effect; 0% is about no effect
* = called active by the depositor; [ ] = remark or other dose. Compounds with a hit are over-represented: about 5.7% of the library has one in this group of screens. Unless noted, calls come from the whole dose curve; as a rule, active = well fitted curve in the direction sought with a large enough effect; inconclusive = small, poorly fitted or top-dose-only effect, or another doubt; inactive = no such curve, though single readings can be large; an effect the other way counts as inactive or inconclusive.

O=c1cc(C(F)(F)F)nc(-n2[nH]c3c(c2=O)CCCC3)[nH]1 was read as HP1b chromo inh 26%, JMJD2A Tudor inh -2%[57.1 µM], BAZ2B block 2.5µM*, PI5P4K alpha inh -11, KDM4E inh 2%, L3MBTL1 inh-1 8.9µM*, L3MBTL1 inh-2 inconclusive and L3MBTL1 ctr 46%.
For c1coc(-c2nc3ccccc3nc2-c2ccco2)c1 the results were HP1b chromo inh 5%, JMJD2A Tudor inh inconclusive, BAZ2B block 71µM*, KDM4E inh inconclusive, L3MBTL1 inh-1 32µM*, L3MBTL1 inh-2 inconclusive and L3MBTL1 ctr 10%.
CCOC(=O)c1cc(-c2ccc(N3CCOCC3)cc2)nn1-c1ccccc1C(=O)O was read as HP1b chromo inh inconclusive, JMJD2A Tudor inh 3.2µM*, BAZ2B block 13µM*, PI5P4K alpha inh inconclusive, KDM4E inh inconclusive, L3MBTL1 inh-1 14µM*, L3MBTL1 inh-2 6.7* and L3MBTL1 ctr 5%.
Screening COC(=O)c1ccccc1NC(=O)CSc1nc(N)cc(=O)[nH]1 returned HP1b chromo inh inconclusive, JMJD2A Tudor inh inconclusive, BAZ2B block 56µM*, PI5P4K alpha inh inconclusive, KDM4E inh -3%, L3MBTL1 inh-1 25µM*, L3MBTL1 inh-2 11* and L3MBTL1 ctr inconclusive.
`CCOC(=O)CNS(=O)(=O)c1cc(-c2nn(C)c(=O)c3ccccc23)ccc1C` gave HP1b chromo inh -7%, JMJD2A Tudor inh inconclusive, BAZ2B block 56µM*, PI5P4K alpha inh inconclusive, KDM4E inh -2%, L3MBTL1 inh-1 28µM*, L3MBTL1 inh-2 inconclusive and L3MBTL1 ctr inconclusive.
For CCN=C1S/C(=C\c2ccc(-c3cccc(C(=O)O)c3)o2)C(=O)N1CC the results were HP1b chromo inh 47%, JMJD2A Tudor inh inconclusive, BAZ2B block inconclusive, PI5P4K alpha inh -27, KDM4E inh -19%, L3MBTL1 inh-1 40µM*, L3MBTL1 inh-2 24* and L3MBTL1 ctr 9%.
`COc1ccccc1NS(=O)(=O)c1cccc(NC(=O)c2ccc3ccccc3n2)c1` gave HP1b chromo inh 34%, JMJD2A Tudor inh -7%, BAZ2B block 9%, PI5P4K alpha inh 1, KDM4E inh -7% and L3MBTL1 inh-1 0%.
Cc1ccc(OCC(=O)c2c(N)n(C)c(=O)n(C)c2=O)c([N+](=O)[O-])n1 was read as HP1b chromo inh 20µM*, JMJD2A Tudor inh inconclusive, BAZ2B block 25µM*, PI5P4K alpha inh -50*, L3MBTL1 inh-1 7.9µM*, L3MBTL1 inh-2 0.84* and L3MBTL1 ctr inconclusive.
Screening CCOC(=O)c1c(N)n(-c2cccc(OC)c2)c2nc3ccccc3nc12 returned HP1b chromo inh 33%, JMJD2A Tudor inh -3% and BAZ2B block -3%.
For Cc1cccc(C)c1NC(=O)C1(C)CCC(=O)N1c1cc(C(C)(C)C)nn1C (centres undefined) the results were PI5P4K alpha inh 3.
`N#C/C(=C\c1ccc(O)c(O)c1)C(=O)c1ccc(O)c(O)c1` gave HP1b chromo inh inconclusive, JMJD2A Tudor inh 0.71µM*, BAZ2B block 2.2µM*, PI5P4K alpha inh -60*, KDM4E inh 2.5µM*, L3MBTL1 inh-1 0.5µM*, L3MBTL1 inh-2 0.075* and L3MBTL1 ctr inconclusive.
Screening O=C(O)c1cccc(-n2cccc2/C=C/[N+](=O)[O-])c1 returned HP1b chromo inh 20µM*, JMJD2A Tudor inh 22µM*, BAZ2B block 32µM*, PI5P4K alpha inh -88*, KDM4E inh inconclusive, L3MBTL1 inh-1 2.8µM*, L3MBTL1 inh-2 1.7* and L3MBTL1 ctr 5%.
Screening O=C1NC(=Nc2ccc(O)cc2)S/C1=C\C=C\c1ccco1 returned HP1b chromo inh -8%, JMJD2A Tudor inh -8%[11.4 µM], BAZ2B block inconclusive, PI5P4K alpha inh inconclusive, KDM4E inh -10%, L3MBTL1 inh-1 16µM*, L3MBTL1 inh-2 13* and L3MBTL1 ctr 2%.
Screening COC(=O)CN1C(=O)[C@@H]2[C@H](C1=O)[C@@H]1CC(C(=O)OC)=C[C@@H](C(=O)OC)C3C1=C(C(=O)[C@@]3(C)NC(=O)c1ccccc1)[C@@H]2C (some centres undefined) returned HP1b chromo inh 21% and JMJD2A Tudor inh -7%.
O=C(Oc1ccccc1F)c1ccc2c(=O)n3c(nc2c1)CCC3 was read as HP1b chromo inh 18%, JMJD2A Tudor inh -12%, BAZ2B block -1%, PI5P4K alpha inh -1, L3MBTL1 inh-1 35µM*, L3MBTL1 inh-2 inconclusive and L3MBTL1 ctr 9%.
Screening Cc1cc(=O)oc2c(CN3CCC(C)CC3)c(O)c(Cl)cc12 returned HP1b chromo inh -6%, JMJD2A Tudor inh -28%, BAZ2B block inconclusive, PI5P4K alpha inh inconclusive, KDM4E inh inconclusive, L3MBTL1 inh-1 32µM*, L3MBTL1 inh-2 11* and L3MBTL1 ctr 15%.
O=C1CCCC(O)=C1Sc1ccccc1C(=O)O was read as HP1b chromo inh 25µM*, JMJD2A Tudor inh 22µM*, BAZ2B block 79µM*, PI5P4K alpha inh -16, KDM4E inh 0%, L3MBTL1 inh-1 16µM*, L3MBTL1 inh-2 2.4* and L3MBTL1 ctr inconclusive.
For CCOc1cc(C2c3c(-c4ccccc4O)n[nH]c3C(=O)N2Cc2cccnc2)ccc1O (centres undefined) the results were HP1b chromo inh 40%, JMJD2A Tudor inh -16% and BAZ2B block -8%.
`O=C1CC(c2ccco2)CC(O)=C1C=Nc1cc(Cl)ccc1Cl` (centres undefined) gave HP1b chromo inh -6%, JMJD2A Tudor inh inconclusive, BAZ2B block 50µM*, PI5P4K alpha inh inconclusive, KDM4E inh 0%, L3MBTL1 inh-1 35µM*, L3MBTL1 inh-2 24* and L3MBTL1 ctr -1%.
CCOC(=O)c1cc(-c2ccccc2)n(CC(=O)N(C)c2ccc(OC)cc2)c1C was read as HP1b chromo inh -9%, JMJD2A Tudor inh inconclusive and BAZ2B block inconclusive.
Screening CCC(=O)N1CCc2cc(Br)cc(S(=O)(=O)CCC(=O)N(CC)Cc3ccccc3)c21 returned HP1b chromo inh 19%, JMJD2A Tudor inh -15% and BAZ2B block 1%.
Screening Nc1nc(SCC(=O)O)[nH]c(=O)c1NC(=O)c1ccco1 returned HP1b chromo inh 10%, JMJD2A Tudor inh -12%, BAZ2B block -2% and PI5P4K alpha inh 11.

Assay outcomes as filed in PubChem.
